Experimental data published in PubChem BioAssay (NCI).
About 79,000 compounds went through this panel and 15% of them were active in at least one assay; those are over-represented in the sample as a whole. A number with no mark means an inactive call. Calls of active or inactive are those of the source. No stated cut-off is given here; in the data, active means growth inhibition above about 70%; inactive means the rest.

Experiments:
[1] = NCI Yeast Anticancer Drug Screen. Data for the rad50 strain (AID 155);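 further: 0% = growth of vehicle-only cultures of the same strain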; conditions: S. cerevisiae rad50 strain growth inhibition; at 50.0 µM; active compounds read high
How it was run: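 Genetically altered yeast (DNA repair pathway); compound treatment; growth inhibition vs vehicle ctrl.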

[2] = NCI Yeast Anticancer Drug Screen. Data for the mec2-1 strain (AID 157); conditions: S. cerevisiae mec2-1 strain, at 50.0 µM, active compounds read high
How it was run: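 Mutant yeast (mec2-1) grown with compound; growth inhibition relative to vehicle control reported.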

[3] = NCI Yeast Anticancer Drug Screen. Data for the sgs1 mgt1 strain (AID 161);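 further: 0% = growth of cultures given vehicle only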; conditions: S. cerevisiae sgs1 mgt1 strain, at 50.0 µM, active compounds read high
How it was run: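 This yeast growth screen uses a strain with defined DNA-repair lesions; compound-treated growth is compared with vehicle-treated growth.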

[4] = NCI Yeast Anticancer Drug Screen. Data for the cln2 rad14 strain (AID 165);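 further: 0% = growth equal to vehicle treated cultures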; conditions: S. cerevisiae cln2 rad14 strain, at 50.0 µM, active compounds read high
How it was run: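 Readout is yeast growth inhibition versus vehicle-treated controls, using a strain with cln2 and rad14 alterations exposed to compound.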

[5] = NCI Yeast Anticancer Drug Screen. Data for the bub3 strain (AID 167); conditions: S. cerevisiae bub3 mutant strain, at 50.0 µM, active compounds read high
How it was run: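 Yeast carrying a defined mutation is treated with each compound, and growth is compared with that of vehicle-exposed cells to give inhibition.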

[6] = NCI Yeast Anticancer Drug Screen. Data for the mlh1 rad18 strain (AID 175); conditions: S. cerevisiae mlh1 rad18 strain growth inhibition; at 50.0 µM; active compounds read high
How it was run: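 Genetically defined yeast (DNA repair-deficient) exposed to compounds; growth inhibition determined relative to vehicle.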

SMILES	growth inhibition [1]	growth inhibition [2]	growth inhibition [3]	growth inhibition [4]	growth inhibition [5]	growth inhibition [6]
CSc1nnc(SC)s1	-3.3%	-22.6%	-18.8%	22.9%	1.4%	-9.35%
O=S(=O)(O)C(O)Cc1cccc2ccccc12 (stereo unspecified)	2.2%	-8.25%	1.3%	-40.2%	-17.8%	-0.3%
Cc1ccc(S(=O)(=O)N2CCCCC2)cc1	-11.8%	-3.35%	38.3%	-26.1%	-6.75%	-20.5%
Cc1ccc(S(=O)(=O)N/N=C2\CC[C@H]3[C@@H]4CC=C5C[C@@H](O)CC[C@]5(C)[C@H]4CC[C@]23C)cc1	95.3% (active)	95.3% (active)	76.3% (active)	97% (active)	90.6% (active)	96% (active)
Cc1ccc(N2CCN(CCC(=O)O)CC2)cc1	-1.15%	8.8%	0.75%	-3.85%	-41.6%	22.4%
CCOC(C)C=O (stereo unspecified)	-3.85%	19.1%	-21.4%	-36%	-7.6%	-25.9%
CCOC1=CC(=O)CCC1	-0.2%	-23%	24.9%	-36.5%	-7.1%	3%
COC(=O)C(=O)C1(C)CCc2c(ccc3ccc(OC)cc23)C1=O (stereo unspecified)	-32.8%	-3.1%	-5.9%	-31.9%	19.9%	-5.65%
CC(C)C(N)(C(=O)O)c1ccccc1 (stereo unspecified)	-19.7%	-20.2%	-51.5%	-73.4%	-14.9%	-24.9%
O=[N+]([O-])c1ccc(/C=C/c2ccc([N+](=O)[O-])cc2S(=O)(=O)O)c(S(=O)(=O)O)c1	25.8%	-9.6%	30.8%	5.45%	32.9%	32%
C=Nc1ccc([N+](=O)[O-])c(N=C)c1	-2.85%	-0.25%	-9.7%	-18%	2.7%	5.15%
COc1cc(C=C2C(=O)NC(=O)NC2=O)ccc1OCc1ccccc1	-0.15%	-1.5%	-1.1%	3.3%	-22.3%	-42.6%
Cc1cc2nc(N3CCCCC3)n(C3OC(CO)C(O)C3O)c2cc1C (stereo unspecified)	11%	10.2%	-0.45%	10.7%	-8.75%	13.8%
CCOC(=O)c1c(C(C)=O)cnc2c(C#N)cnn12	-1.15%	-1.55%	-4.95%	41%	0.6%	-10.9%
Cc1ccc2c(c1)nc(N)n[n+]2[O-]	2.85%	-14.7%	-3.4%	3.25%	-8.95%	-39.5%
C/C(N=NS(=O)(=O)c1c(C)cc(C)cc1C)=C1\C=CC=CN1O	-26.4%	-10.2%	-8.25%	-6.95%	4.15%	-18.8%
CSCCC(O)C(=O)O (stereo unspecified)	21.8%	-7.4%	19.5%	28.2%	-2.55%	17%
C[N+]1(C)CCCC1	24.5%	5.5%	24.2%	7.6%	35.5%	16.1%
CN(C)c1ccc(C=Nc2cc(Cl)ccc2O)cc1	38.9%	23.2%	37.4%	-2.9%	66%	52.9%
COCC1OC(OC2(COC)OC(COC)C(OC)C2OC)C(OC)C(OC)C1OC (stereo unspecified)	22.1%	-4.15%	-9.2%	-34.2%	-18.1%	5.6%
CC(=O)Nc1ccc(OC2=CCN(C)CC2)cc1	0.75%	-16.1%	8.85%	12.7%	11.1%	-64.8%

SMILES	growth inhibition [1]	growth inhibition [2]	growth inhibition [3]	growth inhibition [4]	growth inhibition [5]	growth inhibition [6]
COc1cc(O)c(C(C)=O)c2c1C=CC(C)(C)O2	-4.95%	-47.1%	-19.9%	-16.8%	-13.8%	-14.7%
N#CCCNC1CCCCC1	2.95%	4%	2.5%	-14.3%	0.85%	-0.25%
COc1cc(C)c(O)c(C/C=C(\C)CC2=C[C@@]3(C)CCC[C@@]3(C)[C@]3(CC(O)C(C)(C)O3)O2)c1 (stereo partly specified)	21.1%	6.2%	-8.5%	4.75%	4.95%	10%
Cc1[nH]c2cc([N+](=O)[O-])ccc2c1C	0.45%	-35.2%	-10.1%	21.8%	1.3%	-0.5%
NC(=O)c1nnn(Cc2ccccc2)c1C(N)=O	-13.9%	-11.4%	12.6%	-33.6%	8%	3.85%
C=C(C)CC1CC(=O)OC1=O (stereo unspecified)	26%	-16.4%	13.6%	-21.9%	-9.8%	4.35%
O=C1c2ccccc2CCC12OC2c1ccncc1 (stereo unspecified)	12.1%	27.1%	25%	6.75%	39.4%	29.6%
O=C1C=C2SCCN2C(=O)C1	-5.9%	-33.8%	-9.15%	-2.85%	-5.85%	14.9%
OCCN(c1ccccc1)c1nc(N(CCO)c2ccccc2)nc(N(CCO)c2ccccc2)n1	2.7%	8.8%	32.5%	7.75%	29.9%	1.7%
CCC1COC(Nc2cccc3c2CCCC3)=N1 (stereo unspecified)	-0.05%	-6.7%	-8.75%	-30.4%	17.7%	4.55%
C/C=C/c1nc2ccccc2[nH]1	-11.2%	-2.45%	-3%	-2.45%	-6.45%	-0.95%
O=[N+]([O-])c1cccc(NC(c2ccccc2)S(=O)(=O)O)c1 (stereo unspecified)	-5.15%	-18.6%	9.65%	18.9%	8.75%	5.15%
S=C(N/N=C\c1ccc(Cl)cc1Cl)Nc1ccc2cn[nH]c2c1	20%	17.2%	28.2%	-38%	2%	31.8%
C(=N/OC(c1ccccc1)(c1ccccc1)c1ccccc1)/c1ccccc1	13.7%	24.2%	6.2%	7.8%	15.8%	6.45%
CCCCN(C(=O)CCC)c1ccccc1	-71.1%	-0.75%	-11.9%	-40%	-11.2%	-10.1%
O=C(OCC1OC(n2cnc3c(Cl)ncnc32)C(OC(=O)c2ccccc2)C1OC(=O)c1ccccc1)c1ccccc1 (stereo unspecified)	-16.6%	-21.2%	-13.2%	5.6%	-12.8%	-13.3%
CCOC(=O)Cc1ccccn1	5.8%	-22.5%	-37.7%	-14.3%	-14.9%	-6%
COC1(OC)C=NNc2nccn21	2.05%	-2.5%	3.3%	19.6%	-5.9%	-5.3%
NC(=O)NC1CC1c1ccccc1 (stereo unspecified)	-6.6%	4.1%	-2.7%	22.1%	-10.3%	-1.45%
CCCCCCCCCc1ccc(COCC)cc1	-9.55%	11.9%	7.05%	-16%	22.1%	9.55%
